# Assay outcomes (PubChem BioAssay)
# This is a sample that favours compounds with a hit; in the whole collection about 2.2% have one here.
# APP transl inh: APP translation inhibition | SH-SY5Y APP 5'UTR-luciferase reporter, luminescence | inhibition, % at 2 µM | hit rate 0.82% among 190,000 | AID 1285;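 active = inhibition above a set limit, derived from the sample mean plus 3 SD, cut at about 45% in these data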
# aSyn UTR inh: MLPCN primary screen, SNCA 5' untranslated region | alpha-synuclein 5'UTR reporter, inhibitor activity | inhibition, % (tested at 7.5 µM) | hit rate 0.82% among 300,000 | AID 1813; in the data active = inhibition above about 60%;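 also: H4 neuroglioblastoma cells stably carrying SNCA 5'UTR luciferase fusion; 0% = DMSO wells and 100% = positive control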
# KLF5 inhibitor: suppresses KLF5 promoter-driven expression; DLD-1 KLF5 promoter-luciferase reporter, luminescence; inhibition, % at 5 µM; hit rate 0.23% among 290,000; AID 1700;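 active = inhibition above a per-plate limit of that plate's mean compound inhibition plus 3 SD, cut at about 60% in these data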;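 also: 0% = DMSO wells and 100% = LY294002 at 200 µM; higher means less KLF5 promoter-driven luciferase light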
# IEC-6 tox: kills IEC-6 intestinal cells in KLF5 counter-screen | IEC-6 cytotoxicity, luminescence viability | inhibition, % at 5 µM | hit rate 0.78% among 290,000 | AID 1825;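 also: 0% = plate median of test compound wells and 100% = cytotoxic reference compound wells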
# BaF3 tox: counter-screen for JAK2V617F inhibitors: parental Ba/F3 viability inhibitors; CellTiter-Glo ATP luminescence; inhibition, % at 5.6 µM; hit rate 1.1% among 220,000;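 active = inhibition above a per-campaign cutoff, the mean inhibition of all tested compounds plus 3 SD, cut at about 27% in these data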;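 also: 0% = DMSO wells and 100% = JAK Inhibitor I control wells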
# Ba/F3 V617F tox: lowers viability of Ba/F3 cells expressing EpoR and JAK2V617F | ATP luminescence | inhibition, % at 5.6 µM | hit rate 1.1% among 220,000;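 active = inhibition above the campaign mean plus 3 SD over all tested compounds, cut at about 24% in these data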;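 also: cytokine-independent growth of Ba/F3 cells driven by EpoR plus mutant JAK2; 0% = DMSO-treated cells and 100% = JAK inhibitor I control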
# IEC-6 tox confirm: confirmation of cytotoxic compounds in rat IEC-6 intestinal epithelial cells | shares compounds with IEC-6 tox | IEC-6 rat intestinal epithelial viability, luminescence | inhibition, % at 5 µM | hit rate 63% among 1,900;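 also: 0% = vehicle and 100% = reference cytotoxic drug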
# * marks the source's active call; other numbers are inactive results; ? = inconclusive; / = no result shown. Rule as the data show it, unless noted: active = inhibition above about 22%; inactive = the rest.
SMILES,APP transl inh,aSyn UTR inh,KLF5 inhibitor,IEC-6 tox,BaF3 tox,Ba/F3 V617F tox,IEC-6 tox confirm
COC(=O)c1sc(NC(=O)c2ccc([N+](=O)[O-])o2)c(C#N)c1C,/,-45,-8,22*,2,1,26*
COc1ccccc1N1CCN(C(=O)Cn2c(=O)oc3cc(S(=O)(=O)N4CCCC4)ccc32)CC1,/,34,-18,-8,/,/,/
COc1ccc(S(=O)(=O)N2CCCOC2CNC(=O)C(=O)NCCc2ccco2)cc1C (configuration not stated),/,-22,19,28*,/,/,6
Cc1cc(=O)[nH]c(N/N=C/c2ccccc2C(F)(F)F)n1,-23,-43,12,5,0,3,/
CCCc1cc(=O)n2[nH]cc(-c3ccc(Cl)cc3)c2n1,/,71*,-23,23*,/,/,6
CNC[C@@H](Cc1ccccc1)NC[C@@H](CC1CCCCC1)NCCCc1ccccc1,/,125*,-18,102*,/,/,71*
O=C(Oc1cccc(NC(=O)c2cccs2)c1)c1cccc(S(=O)(=O)N2CCCC2)c1,18,-43,-15,-1,3,1,/
O=C(Nc1ccc2c(c1)OCCO2)c1ccc(NC(=O)C2CCCO2)cc1 (configuration not stated),-9,30,-23,6,0,-4,/
COc1ccccc1NC(=O)N1CCN(S(C)(=O)=O)CC1,-32,1,-15,-4,6,1,/
Cc1ccc(CNC(=O)Cn2nnc(C(=O)Nc3cccc(C)c3C)c2N)cc1,/,7,-2,-1,/,/,/
CCC[C@H](CN[C@@H](CNC)[C@H](C)CC)NCCc1cc(C(F)(F)F)cc(C(F)(F)F)c1,/,124*,-21,36*,/,/,57*
CNc1c([N+](=O)[O-])ncn1C,-13,27,-15,1,4,0,/
COc1ccc(C(=O)CSc2ccc(-c3ccccc3)nn2)cc1,-8,-6,6,1,7,5,/
COc1cc(NC(=O)CSc2nnc(-c3cc(C)on3)o2)cc(OC)c1,/,-14,-2,-12,/,/,/
C=CCn1c(O)c(N=NC(=S)Nc2cccc(OC)c2)c2ccccc21,35,50,-8,8,2,-4,/
COc1ccccc1N(CC(=O)NCc1ccccc1)S(C)(=O)=O,12,14,-23,1,4,1,/
COc1ccc(/C=N/Nc2snc(SC)c2C#N)cc1OC,-92,-146,-21,41*,3,0,31*
Cc1ccc2c(CN(C)Cc3ccccc3)cc(=O)oc2c1C,/,-80,-34,55*,/,/,33*
Cc1ccc(C(=O)N2c3ccccc3OCC2C)cc1 (configuration not stated),/,3,5,-7,/,/,/
Cc1oc2c(c1C(=O)NCc1cccnc1)C(=O)c1ccccc1C2=O,95*,107*,-17,102*,101*,94*,105*
CCOc1ccc(S(=O)(=O)NCc2ccccn2)cc1NC(=O)c1ccccc1,/,37,/,/,/,/,/
CCOC(=O)c1ccc(NC(=S)N2CCN(C(=O)C3CCCO3)CC2)cc1 (configuration not stated),/,-4,-7,29*,/,/,7
CCC[C@@H](CNC)NC[C@H](Cc1ccccc1)NCCCCc1ccccc1,/,-16,-22,24*,/,/,101*
CCc1nn(C(C)C(=O)N2CCN(c3ccc(OC)cc3)CC2)c(=O)c2cc3occc3n12 (configuration not stated),/,48,32,44*,/,/,24*
COc1cccc(Nc2nc(N)nc(CCl)n2)c1,/,-23,20,3,-4,-4,/
SMILES,APP transl inh,aSyn UTR inh,KLF5 inhibitor,IEC-6 tox,BaF3 tox,Ba/F3 V617F tox,IEC-6 tox confirm
COc1ccc(/C=N/NC(=O)c2nc(-c3ccccc3)n(-c3ccccc3)n2)cc1,12,26,-16,-5,3,-1,/
Cc1[nH]n(-c2ccccc2)c(=O)c1/C=N/NC(=O)c1ccccc1F,/,29,-44,30*,/,/,16
O=C(Nc1nnc(-c2cccs2)o1)c1ccc(S(=O)(=O)N2CCOCC2)cc1,-4,26,24,4,1,-1,/
COc1ccc(-c2n[nH]c3c2CN(C(=O)c2ccc(OC)c(OC)c2)CC3)cc1,/,24,29,40*,/,/,22
Cc1nn2c(NCCN(C)C)c3c(nc2c1-c1ccccc1)CCCC3,/,/,-3,25*,4,7,1
CCN1CCS/C1=C/C=C/C1=[N+](CC)CCS1,-14,-19,-28,27*,81*,99*,30*
CCOc1ccccc1NC(=O)c1nc(S(=O)(=O)Cc2cccc(C)c2)ncc1Cl,/,88*,28,73*,/,/,30*
Cc1nnc(N/N=C/c2ccccc2O)n1N,14,-42,-4,102*,0,4,4
O=C(Nc1nc2ccc(S(=O)(=O)N3CCCC3)cc2s1)C1CCCCC1,77*,72*,36,70*,79*,82*,56*
Cc1cc2c(NCCc3ccccc3)ncnc2s1,/,-64,-103,22*,/,/,22*
O=[N+]([O-])CC(c1ccc(F)cc1)c1c[nH]c2ccccc12 (configuration not stated),/,1,32,47*,/,/,29*
Cn1c(COc2nnc(-c3ccc(Cl)cc3)c3ccccc23)nc2ccccc21,2,-28,9,5,8,5,/
CCCCn1c(SCC(=O)Nc2cc(C)on2)nc2ccsc2c1=O,2,17,2,3,0,1,/
CCN(CC)c1ccc(/C=C/c2cccc[n+]2C)c(OC)c1,/,?,19,28*,/,/,30*
Cn1nc(-c2ccc(N3CCOCC3)c(NS(=O)(=O)c3ccc(Cl)cc3)c2)c2ccccc2c1=O,-12,/,-2,2,1,-1,/
CCCCNc1cc(C)nc(NCc2ccccc2)n1,-12,-17,-8,23*,45*,50*,2
CCCCCCn1c2c(c(=N)c3c1CCC3)CCC2,-16,67*,55,24*,78*,98*,26*
c1ccc(CCNc2ccnc3cc4ccccc4cc23)cc1,22,117*,-75,87*,43*,53*,43*
Cc1ccc(C(=O)Cn2c(C(=O)OCCO)cc3ccccc32)cc1,/,30,-6,26*,/,/,10
O=C(CCCSc1nnc(-c2cccs2)n1CC1CCCO1)c1ccccc1 (configuration not stated),-15,14,2,-4,5,3,/
Cc1cccc(CN2CCN(Cc3cccc4nonc34)CC2CCO)n1 (configuration not stated),-11,7,-31,-2,-6,-4,/
Cc1c(Cc2ccccc2)c(=O)oc2cc(O)ccc12,/,-2,-15,0,2,-2,/
Cc1ccc2nc(SCC(=O)Nc3cc(C(F)(F)F)ccc3N3CCOCC3)[nH]c2c1,94*,96*,55,82*,75*,78*,60*
Cn1c(=O)c2c(nc(SCC(=O)N3CCCc4ccccc43)n2C)n(C)c1=O,8,/,15,0,4,2,/
